# About 83,000 compounds went through this panel and 20% of them were active in at least one assay; those are over-represented in the sample as a whole.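 Single-concentration screen, 48 h exposure, 96-well plates. Endpoint: percent growth. Below 10 = active.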 A number with no mark means an inactive call. Active and inactive are the calls of the source.
# Key:
# Experiment in all cases: NCI-60 one-dose screen, 48 h (100 = growth as untreated, 0 = no growth, -100 = all killed)
# HT29 colon = settings: 10 µM unless noted
# SNB-75 CNS = settings: 10 µM unless noted
# SNB-19 CNS = settings: 10 µM unless noted
# U251 CNS = settings: 10 µM unless noted
# PC-3 prostate = settings: 10 µM unless noted
# SK-MEL-5 melanoma = settings: 10 µM unless noted
# UACC-62 melanoma = settings: 10 µM unless noted
# LOX IMVI melanoma = settings: 10 µM unless noted
# SK-MEL-2 melanoma = settings: 10 µM unless noted
# UO-31 renal = settings: 10 µM unless noted
# TK-10 renal = settings: 10 µM unless noted
# ACHN renal = settings: 10 µM unless noted
# CAKI-1 renal = settings: 10 µM unless noted
# A498 renal = settings: 10 µM unless noted
# CCRF-CEM leukemia = settings: 10 µM unless noted
# MOLT-4 leukemia = settings: 10 µM unless noted
# SR leukemia = settings: 10 µM unless noted
# SK-MEL-28 melanoma = settings: 10 µM
# SN12C renal = settings: 10 µM unless noted
# EKVX NSCLC = settings: 10 µM unless noted
Compound,growth (HT29 colon),growth (SNB-75 CNS),growth (SNB-19 CNS),growth (U251 CNS),growth (PC-3 prostate),growth (SK-MEL-5 melanoma),growth (UACC-62 melanoma),growth (LOX IMVI melanoma),growth (SK-MEL-2 melanoma),growth (UO-31 renal),growth (TK-10 renal),growth (ACHN renal),growth (CAKI-1 renal),growth (A498 renal),growth (CCRF-CEM leukemia),growth (MOLT-4 leukemia),growth (SR leukemia),growth (SK-MEL-28 melanoma),growth (SN12C renal),growth (EKVX NSCLC)
O=C(NC1CCCCC1)C(c1cccs1)N(CCc1ccccc1)C(=O)c1ccco1 (configuration not stated),69.6%,91.2%,96.4%,96.9%,92.9%,97.5%,90.3%,94.7%,84%,100%,94.5%,94.6%,83%,93%,93.8%,84.9%,85.8%,–,–,–
O=C(Nc1ccccc1O)c1ccc(-c2ccc(Cl)cc2Cl)o1,53.9%,78.1%,89.2%,81.1%,71.7%,85.9%,105%,–,96.3%,74%,102%,102%,78.7%,86.4%,75.1%,65.6%,48.7%,98.6%,89.8%,–
O=C(Nc1ccc(Cl)cc1)N1CCN(c2ccc3nncn3n2)CC1,-28.6% (active),-68.9% (active),80.3%,-74.7% (active),16.4%,-98.4% (active),-88.3% (active),–,22%,36.1%,42.3%,8.04% (active),29.3%,21.5%,-9.45% (active),-41.5% (active),-40.5% (active),-95.5% (active),54.3%,–
CC(=S)NC(=O)C(=O)/C=C1/NC(=O)C(=O)S1,110%,95.5%,106%,111%,99.6%,104%,99.9%,–,103%,79.5%,110%,99.1%,93.8%,103%,107%,112%,107%,106%,99.1%,100%
CCOc1c(Br)cc(C2C(C(=O)OC)=CN(C)C=C2C(=O)OC)cc1OC,6.47% (active),47.3%,89%,51%,60.7%,19.6%,71.3%,54.9%,65.7%,38.2%,69.3%,64.4%,75.8%,99%,72.7%,59.6%,8.75% (active),–,–,–
COc1cccc(/C=C/C(=O)c2c(C)nc3ccccc3c2/C=C/c2ccccc2)c1OC,2.64% (active),9.19% (active),36.3%,24%,43.3%,32.3%,28.5%,–,32.3%,48.8%,61.6%,31.4%,39.2%,58.1%,13%,4.78% (active),–,44.8%,31.1%,50.8%
O=C(Nc1ccc(F)c(Cl)c1)Nc1ccc(Cl)c(Cl)c1,51.8%,79.7%,92.8%,63.4%,77%,59.6%,58.9%,–,79.7%,79.2%,101%,96%,76.1%,69.6%,64.8%,43.9%,10.2%,70.1%,75.8%,–
Cc1nc(Nc2cn[nH]c2C(=O)Nc2ccc(CN3CCN(C)CC3)cc2)c2ccsc2n1,66.1%,37.7%,107%,92.8%,69.8%,90.3%,93.9%,–,111%,59.6%,114%,92.8%,61.5%,66.7%,40.5%,45.8%,5.46% (active),107%,75.4%,106%
COC(=O)c1c2c(c(C)[n+]([O-])c1C)C(=O)C=C(NCc1ccccc1)C2=O,5.35% (active),-71.5% (active),-11.4% (active),-9.66% (active),4.06% (active),-98.5% (active),-72.3% (active),–,-29.6% (active),-13.6% (active),18.1%,-29.5% (active),3.56% (active),–,6.23% (active),-36.2% (active),4.44% (active),14.1%,-89.1% (active),-54.9% (active)
O=Cc1cc2ccccc2nc1Nc1nccs1,33.9%,79.4%,71.6%,70.4%,49.5%,82.2%,84.5%,–,105%,31.2%,101%,31.5%,79.5%,81.9%,46.7%,23.4%,33.9%,104%,45.5%,98.5%
O=S(=O)(Nc1ncccn1)c1ccc(NC2Nc3nc4ccccc4nc3S2)cc1 (configuration not stated),106%,84.9%,99.3%,103%,101%,98.7%,93.7%,–,106%,78.5%,109%,98.5%,94%,99.3%,104%,99.7%,102%,98.7%,97.7%,90.7%
O=S1(=O)N(Cc2ccccc2)[C@@H](Cc2ccccc2)C2O[C@H]2[C@H](Cc2ccccc2)N1Cc1ccccc1 (some centres not stated),46.7%,46.3%,44.9%,41.5%,42%,28.3%,40.8%,19.6%,–,68.1%,71%,41.2%,33.8%,65.4%,29.5%,35.4%,29.6%,–,47.8%,24%
O=c1oc2ccc(F)cc2c(=O)n1-c1ccc(Br)cc1F,32.6%,-15.7% (active),17.1%,2.06% (active),-2.97% (active),–,-6.65% (active),13.5%,-30.2% (active),5.26% (active),3.34% (active),2.25% (active),-14.8% (active),-55.4% (active),11.1%,-7.7% (active),–,11.1%,-4.08% (active),7.09% (active)
COc1ccc(Nc2cc(C)nc(NCc3ccccc3)n2)cc1,11%,49%,57.1%,15.8%,28.1%,61.9%,69.3%,–,–,42%,37.9%,36.3%,30.8%,81%,-3.8% (active),3.02% (active),0.982% (active),63.9%,38.2%,–
O=C(Nc1ccc(F)cc1F)c1cc(I)ccc1O,76.6%,-2.44% (active),16.8%,4.06% (active),5.01% (active),–,9.89% (active),13.4%,-15.8% (active),2.51% (active),23.1%,11%,-17.5% (active),-33.2% (active),14.1%,7.29% (active),–,23.8%,8.12% (active),55.8%
O=c1oc2ccc(I)cc2c(=O)n1-c1ccc(Br)cc1F,50%,-18.9% (active),18.2%,0.297% (active),1.7% (active),–,-14.7% (active),11.2%,-27.7% (active),5.6% (active),0.987% (active),1.01% (active),-17.8% (active),-62.2% (active),8.26% (active),3.69% (active),–,2.3% (active),0.636% (active),7.21% (active)
CCOc1ccc(-c2nonc2NC(=O)c2cccc(C)c2)cc1OCC,28.3%,89.2%,90.7%,75%,27.4%,35.2%,78.4%,–,88.6%,70%,79.2%,83.9%,59.8%,39.4%,23.1%,4.22% (active),-34.7% (active),89.5%,70.2%,–

# Reference: PubChem BioAssay (NCI)
